In paper PMC5700166:
Residue numbers refer to the chain shown, from its start.

How the values were obtained:
Assay in all cases: protein-binding microarray (PBM); PBM: ~300 nM protein, 6 mM HEPES pH 7.8, 80 mM KCl, 0.5 mM EDTA, 0.5 mM EGTA, 6% glycerol, 35 ng/ul poly-dIdC, 1% milk, 1 h, room temperature; Ap Aiptasia and Nv Nematostella (sea anemones) / Co Capsaspora / Aq Amphimedon (sponge) / Dm Drosophila / Hu human; RHD is the Rel homology domain; high values mean tight binding
Settings in all cases: dsDNA, one strand shown
[1] = molecular target: T1, GST-Ap-NF-kB RHD (Exaiptasia pallida (Aiptasia), UniProt A0A913YAJ5 2-422)
T1 sequence: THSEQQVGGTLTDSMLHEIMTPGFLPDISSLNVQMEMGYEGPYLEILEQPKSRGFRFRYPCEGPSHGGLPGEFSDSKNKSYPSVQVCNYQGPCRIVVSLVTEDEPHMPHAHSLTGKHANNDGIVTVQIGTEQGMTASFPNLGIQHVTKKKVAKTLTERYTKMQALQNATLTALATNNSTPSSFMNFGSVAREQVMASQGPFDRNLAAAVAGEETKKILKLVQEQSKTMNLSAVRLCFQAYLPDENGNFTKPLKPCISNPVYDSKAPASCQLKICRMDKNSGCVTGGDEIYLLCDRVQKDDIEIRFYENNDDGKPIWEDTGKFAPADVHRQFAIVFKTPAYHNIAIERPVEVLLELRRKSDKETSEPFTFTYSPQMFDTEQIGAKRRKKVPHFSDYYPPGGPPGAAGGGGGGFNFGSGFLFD

[2] = molecular target: T2, GST-Nv-NF-kB (Cys allele) (Nematostella vectensis, UniProt E5G601 2-411)
T2 sequence: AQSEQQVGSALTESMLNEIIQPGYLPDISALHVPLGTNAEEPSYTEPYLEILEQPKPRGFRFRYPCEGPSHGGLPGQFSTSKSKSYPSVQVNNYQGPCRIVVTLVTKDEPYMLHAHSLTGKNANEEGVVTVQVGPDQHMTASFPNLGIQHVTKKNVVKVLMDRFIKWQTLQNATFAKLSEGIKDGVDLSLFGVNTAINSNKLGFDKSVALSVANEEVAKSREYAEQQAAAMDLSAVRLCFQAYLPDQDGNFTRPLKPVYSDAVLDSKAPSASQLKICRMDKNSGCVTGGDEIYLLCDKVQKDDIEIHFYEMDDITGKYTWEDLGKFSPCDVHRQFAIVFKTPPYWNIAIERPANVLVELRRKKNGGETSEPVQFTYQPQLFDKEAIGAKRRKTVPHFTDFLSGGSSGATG

[3] = molecular target: T3, GST-Nv-NF-kB (Ser allele) (Nematostella vectensis, UniProt A7UNT2 2-411)
T3 sequence: T2 sequence with Q21R, C66S, S207N, E215Q, V217A, E225K, A268E, D399E

[4] = molecular target: T4, GST-Co-NF-kB (Capsaspora owczarzaki, UniProt F1ARL5 200-546)
T4 sequence: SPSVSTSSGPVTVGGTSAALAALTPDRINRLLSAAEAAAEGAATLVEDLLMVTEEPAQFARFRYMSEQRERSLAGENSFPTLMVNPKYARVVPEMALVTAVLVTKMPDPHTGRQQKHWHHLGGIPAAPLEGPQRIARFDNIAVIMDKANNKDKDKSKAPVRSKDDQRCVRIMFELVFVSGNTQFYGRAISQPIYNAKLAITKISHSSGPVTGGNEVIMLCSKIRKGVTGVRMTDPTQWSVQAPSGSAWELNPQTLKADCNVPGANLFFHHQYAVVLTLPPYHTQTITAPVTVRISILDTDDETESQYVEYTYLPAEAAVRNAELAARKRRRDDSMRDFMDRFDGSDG

[5] = molecular target: T5, GST-Dm-Relish (Drosophila melanogaster, UniProt Q94527 99-473)
T5 sequence: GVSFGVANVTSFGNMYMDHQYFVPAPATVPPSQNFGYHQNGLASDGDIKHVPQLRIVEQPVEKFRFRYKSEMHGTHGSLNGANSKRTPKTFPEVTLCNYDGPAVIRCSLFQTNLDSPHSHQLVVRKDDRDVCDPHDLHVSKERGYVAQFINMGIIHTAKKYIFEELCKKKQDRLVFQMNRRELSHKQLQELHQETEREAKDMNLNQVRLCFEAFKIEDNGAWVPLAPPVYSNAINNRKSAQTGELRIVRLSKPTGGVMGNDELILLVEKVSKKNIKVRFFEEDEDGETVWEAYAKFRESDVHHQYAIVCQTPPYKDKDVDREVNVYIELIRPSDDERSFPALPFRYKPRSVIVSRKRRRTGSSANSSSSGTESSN

[6] = molecular target: T6, GST-Aq-NF-kB (Amphimedon queenslandica, UniProt A9Y5G7 2-389)
T6 sequence: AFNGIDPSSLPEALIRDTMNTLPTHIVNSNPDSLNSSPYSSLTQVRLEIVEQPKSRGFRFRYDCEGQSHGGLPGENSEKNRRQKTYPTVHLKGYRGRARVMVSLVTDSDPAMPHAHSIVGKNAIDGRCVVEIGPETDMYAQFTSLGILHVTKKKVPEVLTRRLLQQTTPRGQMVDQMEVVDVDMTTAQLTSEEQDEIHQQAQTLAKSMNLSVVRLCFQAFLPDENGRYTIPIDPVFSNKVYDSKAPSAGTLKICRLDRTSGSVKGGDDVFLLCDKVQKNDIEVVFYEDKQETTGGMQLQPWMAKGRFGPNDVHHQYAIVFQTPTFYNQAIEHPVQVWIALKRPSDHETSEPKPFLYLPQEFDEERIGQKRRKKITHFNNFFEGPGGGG

[7] = molecular target: GST-Hu-p50 (Homo sapiens, UniProt P19838 7-356)
Sequence of GST-Hu-p50 (P19838 7-356): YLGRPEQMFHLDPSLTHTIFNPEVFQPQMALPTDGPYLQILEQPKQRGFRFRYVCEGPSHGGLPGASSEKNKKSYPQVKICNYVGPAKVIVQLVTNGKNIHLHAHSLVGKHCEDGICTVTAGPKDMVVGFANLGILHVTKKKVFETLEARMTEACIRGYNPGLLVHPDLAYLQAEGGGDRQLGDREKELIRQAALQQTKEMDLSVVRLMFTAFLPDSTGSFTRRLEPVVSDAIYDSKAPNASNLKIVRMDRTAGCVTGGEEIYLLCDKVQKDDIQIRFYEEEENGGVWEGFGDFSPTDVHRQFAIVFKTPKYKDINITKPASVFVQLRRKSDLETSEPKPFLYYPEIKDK

Row | Sequence | binding signal [1] | binding signal [2] | binding signal [3] | binding signal [4] | binding signal [5] | binding signal [6] | binding signal [7]
1 | CCGATTAACATCAGGGGGAAGACTGATGTTAATCGGGTCTTGATTCGCTTGACGCTGCTG | 5.87 z-score | 6.01 z-score | 6.96 z-score | 8.23 z-score | 4.92 z-score | 5.25 z-score | 6.29 z-score
2 | CCGATTAACATCAGGGGAAACACTGATGTTAATCGGGTCTTGATTCGCTTGACGCTGCTG | 6.4 z-score | 8.15 z-score | 9.65 z-score | 7.63 z-score | 9.02 z-score | 7 z-score | 6.08 z-score
3 | CCGATTAACATCAAATCATTCCCTGATGTTAATCGGGTCTTGATTCGCTTGACGCTGCTG | 1.6 z-score | 3.39 z-score | 3.1 z-score | 3.4 z-score | 1.31 z-score | 4.36 z-score | 1.78 z-score
4 | CCGATTAACATCAGGGAGAACCCTGATGTTAATCGGGTCTTGATTCGCTTGACGCTGCTG | 4.28 z-score | 3.85 z-score | 1.28 z-score | 1.72 z-score | 4.39 z-score | 6.47 z-score | 2.75 z-score
5 | CCGATTAACATCAAAAATCCCAATGATGTTAATCGGGTCTTGATTCGCTTGACGCTGCTG | 2.79 z-score | 3.4 z-score | 2.4 z-score | 1.58 z-score | 6.98 z-score | 3.37 z-score | 3.32 z-score
6 | CCGATTAACATCAAGGATCCCCCTGATGTTAATCGGGTCTTGATTCGCTTGACGCTGCTG | 8.01 z-score | 6.51 z-score | 6.9 z-score | 5.03 z-score | 8.82 z-score | 6.4 z-score | 6.43 z-score
7 | CCGATTAACATCACTTTTTCCCCTGATGTTAATCGGGTCTTGATTCGCTTGACGCTGCTG | 6.12 z-score | 7.44 z-score | 9.65 z-score | 10.6 z-score | 3.45 z-score | 4.94 z-score | 5.64 z-score
8 | CCGATTAACATCAGGACAGCCCCTGATGTTAATCGGGTCTTGATTCGCTTGACGCTGCTG | 3.75 z-score | 5.09 z-score | 2.05 z-score | 1.05 z-score | 2.67 z-score | 6.62 z-score | 4.14 z-score
9 | CCGATTAACATCACATCCCCCCCTGATGTTAATCGGGTCTTGATTCGCTTGACGCTGCTG | 6.1 z-score | 4.66 z-score | 4.88 z-score | 6.54 z-score | 4.53 z-score | 4.42 z-score | 4.32 z-score
10 | CCGATTAACATCAAATTCCCAATTGATGTTAATCGGGTCTTGATTCGCTTGACGCTGCTG | 1.09 z-score | 3.19 z-score | 3.78 z-score | 2.62 z-score | 3.56 z-score | 2.06 z-score | 2.67 z-score
11 | CCGATTAACATCACGGGATCCCCTGATGTTAATCGGGTCTTGATTCGCTTGACGCTGCTG | 7.35 z-score | 4.81 z-score | 6.31 z-score | 3.23 z-score | 9.23 z-score | 5.41 z-score | 4.53 z-score
12 | CCGATTAACATCACATTCCCCCCTGATGTTAATCGGGTCTTGATTCGCTTGACGCTGCTG | 6.91 z-score | 6.39 z-score | 6.97 z-score | 8.44 z-score | 4.58 z-score | 5.7 z-score | 5.73 z-score
13 | CCGATTAACATCAAGAAGTCCCCTGATGTTAATCGGGTCTTGATTCGCTTGACGCTGCTG | 7.72 z-score | 7.86 z-score | 7.55 z-score | 3.14 z-score | 7.58 z-score | 6.79 z-score | 6.73 z-score
14 | CCGATTAACATCACGGGGGTTCCTGATGTTAATCGGGTCTTGATTCGCTTGACGCTGCTG | 9.11 z-score | 5.77 z-score | 4.99 z-score | 2.92 z-score | 9.73 z-score | 6.72 z-score | 5.25 z-score
15 | CCGATTAACATCAGGGGCCCCCCTGATGTTAATCGGGTCTTGATTCGCTTGACGCTGCTG | 7.09 z-score | 3.78 z-score | 2.88 z-score | 3.01 z-score | 7.07 z-score | 7.54 z-score | 4.57 z-score
16 | CCGATTAACATCAAAAAAGCCCCTGATGTTAATCGGGTCTTGATTCGCTTGACGCTGCTG | 7.94 z-score | 11.4 z-score | 9.29 z-score | 1.83 z-score | 9.41 z-score | 8.77 z-score | 7.54 z-score
17 | CCGATTAACATCAGGGGATGTGCTGATGTTAATCGGGTCTTGATTCGCTTGACGCTGCTG | 3.15 z-score | 3.45 z-score | 5.32 z-score | 1.81 z-score | 1.41 z-score | 2.79 z-score | 3.33 z-score
18 | CCGATTAACATCAAAATTACCCATGATGTTAATCGGGTCTTGATTCGCTTGACGCTGCTG | 2.8 z-score | 4.69 z-score | 4.25 z-score | 2.84 z-score | 4.11 z-score | 4.84 z-score | 4.15 z-score
19 | CCGATTAACATCAGCCCGGGAAATGATGTTAATCGGGTCTTGATTCGCTTGACGCTGCTG | 2.45 z-score | 2.27 z-score | 2.11 z-score | 3.24 z-score | 1.04 z-score | 2.09 z-score | 1.28 z-score
20 | CCGATTAACATCAAGGGGGGTAATGATGTTAATCGGGTCTTGATTCGCTTGACGCTGCTG | 4.04 z-score | 4.87 z-score | 4.3 z-score | 5.42 z-score | 3.36 z-score | 4.75 z-score | 3.62 z-score
21 | CCGATTAACATCAGCATTCCCCCTGATGTTAATCGGGTCTTGATTCGCTTGACGCTGCTG | 7.2 z-score | 7.59 z-score | 7.61 z-score | 6.59 z-score | 4.53 z-score | 5.57 z-score | 6.18 z-score
22 | CCGATTAACATCAAGCACCCCCCTGATGTTAATCGGGTCTTGATTCGCTTGACGCTGCTG | 5 z-score | 3.3 z-score | 3.81 z-score | 3.39 z-score | 4.97 z-score | 4.27 z-score | 4.29 z-score
